Screens as filed in PubChem BioAssay.
TRb-SRC2 inh = qHTS for Inhibitors of the Interaction of Thyroid Hormone Receptor and Steroid Receptor Coregulator 2; hit rate 0.065% among 280,000; Thyroid hormone receptor beta (Homo sapiens), P10828; AID 1469, 2008; TRbeta-SRC2 peptide binding, fluorescence polarization; receptor liganded with 1 µM T3; Potency, µM (titrated, usually from 106 µM), inactives show at the top dose activity change, negative = inhibition, most hits filed as inhibitors;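 further: plate controls were bound peptide for no effect and peptide without receptor for full effect; nearly all actives have a fitted effect of over 50% in size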
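A fluorescence polarization screen tested compounds at multiple concentrations against complex formation between 0.6 uM TRb ligand-binding domain and 20 nM Texas Red SRC2 peptide, with 1 uM T3 present; readout after 5 hr.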
Tau ThT inhib = qHTS for Inhibitors of Tau Fibril Formation, Thioflavin T Binding. Microtubule-associated protein tau (Homo sapiens), P10636. hit rate 2.1% among 270,000. recombinant tau K18 P301L, heparin-induced fibrillization, ThT fluorescence. Potency, µM (highest dose often 57.4 µM), inactives show at the highest dose activity, negative = inhibition, usual class: inhibitors; further: nearly all actives have a fitted effect of over 55% in size
Target sequence (P10636 561-689 P618L limits assumed): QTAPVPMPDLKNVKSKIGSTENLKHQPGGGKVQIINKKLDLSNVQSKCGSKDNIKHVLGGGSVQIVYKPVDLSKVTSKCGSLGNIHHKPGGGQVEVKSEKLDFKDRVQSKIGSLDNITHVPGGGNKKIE
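Tau K18 P301L fragment (15 uM unlabeled plus 0.24 uM Alexa 594-labeled) in 100 mM sodium acetate pH 7 with compound, fibrillization induced by 20 uM heparin for 6 hr at 37 C. Thioflavin T (30 uM) added, fluorescence read after 1 hr (ex 450, em 510 nm).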
TexasRed fluor = Total Fluorescence Counterscreen for Inhibitors of the Interaction of Thyroid Hormone Receptor and Steroid Receptor Coregulator 2; TRb/SRC2 Texas Red total fluorescence interference; Potency, µM (top dose mostly 106 µM), without a hit: at the highest dose fluorescence change, negative = quenching; hit rate 0.29% among 280,000; active means well fitted curve in either direction with a large enough effect; inconclusive means small, poorly fitted or top-dose-only effect
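Human TRβ ligand-binding domain (0.6 uM) and Texas Red SRC2 peptide (20 nM) in Tris buffer with 1 uM T3 and 5% DMSO were incubated with pinned compound for 5 hr at ambient temperature. Total fluorescence was computed as S + 2P (555/632 nm).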
Tau fluor counter = Counterscreen qHTS for Inhibitors of Tau Fibril Formation, Fluorescence Polarization. tau K18 P301L Alexa594 fluorescence, heparin fibrillization. Potency, µM (series often up to 57.7 µM), inactives show top-dose activity change, negative = decrease. hit rate 0.93% among 280,000; further: nearly all actives have a fitted effect of over 55% in size
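Human K18 P301L tau (15 uM unlabeled plus 0.24 uM Alexa 594-labeled, final) in 100 mM sodium acetate pH 7 was mixed with compound and 20 uM heparin and incubated 6 hr at 37 C.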
Tau FP inhib = qHTS for Inhibitors of Tau Fibril Formation, Fluorescence Polarization; Microtubule-associated protein tau (Homo sapiens), P10636; K18 P301L tau heparin fibrillization, Alexa594 FP, 6 h; Potency, µM (highest dose often 57.7 µM), for the others: top-dose activity, negative = inhibition, actives largely listed as inhibitors; hit rate 0.39% among 280,000; AID 1468, 2008; further: nearly all actives have a fitted effect of over 55% in size
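Heparin (20 uM) drove fibril formation of recombinant tau K18 P301L, 15 uM unlabeled with 0.24 uM Alexa 594 label, for 6 hr at 37 C in 100 mM sodium acetate pH 7. Fluorescence polarization (555/632 nm) read 1 hr after 30 uM ThT.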
GoLoco inh red = qHTS Assay for Inhibitors of RGS12 GoLoco Motif Activity (Red Fluorophore); Potency, µM (highest dose often 61.6 µM), for inactives: at the top dose activity, negative = inhibition, hits mostly inhibitors; Guanine nucleotide-binding protein G(i) subunit alpha-1 (Homo sapiens), P63096; hit rate 0.44% among 230,000; Gai1:RGS12 GoLoco peptide FP, rhodamine, 10 min; active means well fitted inhibition curve with a large enough effect, not every such curve was filed as active; inactive means no such curve, though single readings can be large or run the other way; further: nearly all actives have a fitted effect of over 30% in size
Target sequence (P63096 whole entry, looked up): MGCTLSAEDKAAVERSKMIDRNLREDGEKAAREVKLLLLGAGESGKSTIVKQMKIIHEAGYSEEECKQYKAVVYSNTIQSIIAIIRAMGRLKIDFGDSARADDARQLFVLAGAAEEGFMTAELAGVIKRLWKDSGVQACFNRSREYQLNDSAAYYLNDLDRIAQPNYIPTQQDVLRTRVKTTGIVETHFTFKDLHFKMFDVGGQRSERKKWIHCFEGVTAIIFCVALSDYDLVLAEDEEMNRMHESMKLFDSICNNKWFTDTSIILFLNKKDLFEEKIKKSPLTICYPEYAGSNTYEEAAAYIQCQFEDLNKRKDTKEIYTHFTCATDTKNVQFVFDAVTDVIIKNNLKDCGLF
* marks the source's active call; other numbers are inactive results; ? = inconclusive; · = no result given; ! = repeats disagree; [ ] = dose if it differs, or a comment. Rows were chosen to be rich in hits. Some 3.2% of all compounds tested hit in one or more screens of this group. Unless noted, the call rests on the fitted dose curve; in most records, active means well fitted curve in the direction sought with a large enough effect; inconclusive means small, poorly fitted or top-dose-only effect, or another doubt; inactive means no such curve, though single readings can be large; an effect the other way counts as inactive or inconclusive. Unless noted, on the % scale 0 is the no-effect control and ±100 the full control effect; potency means the concentration at half of the fitted maximal effect.

SMILES | TRb-SRC2 inh | Tau ThT inhib | TexasRed fluor | Tau fluor counter | Tau FP inhib | GoLoco inh red
COc1cccc2c1cc([N+](=O)[O-])c1c(C(=O)O)cc3c(c12)OCO3 | -3% | 14µM* | -10% | ? | -2% | 5%
C[n+]1ccc(-c2ccncc2)cc1 | -9% | -1% | 0% | -3% | -1% | 10µM*
Cn1c[n+](C)cc1C(O)c1ccccc1 (stereo unspecified) | 0% | 8% | -5% | 11% | 4% | 14µM*
C[N+]1(C)[C@@H]2CC[C@H]1CC(OC(=O)C(CO)c1ccccc1)C2 (stereo partly specified) | 3% | 2% | 0% | 3% | 9% | 1%
COc1ccc(C(=O)Nc2ccc(S(=O)(=O)N(Cc3ccccc3)c3ccccc3)cc2)cc1 | 8% | ? | -3% | ? | 16µM* | ·
N/C(=N\N=C/c1ccc(-c2ccc(O)c(C(=O)O)c2)o1)N[N+](=O)[O-] | 1% | 4.5µM* | ? | ? | -4% | -1%
O=C(O)/C=C\c1ccc[c]([Sb])c1 | · | · | · | · | · | 0%[14.2 µM]
COC(=O)c1ccccc1N=Cc1c(O)[nH]c(=S)[nH]c1=O | 2% | -14% | 0% | 5% | -3% | 19%
CC(C)=CC1[C@H](C(=O)OCc2cccc(Oc3ccccc3)c2)C1(C)C (stereo partly specified) | 8%[201 µM] | · | 2%[201 µM] | · | · | ·
CCNS(=O)(=O)C(F)(F)C(F)(F)C(F)(F)C(F)(F)C(F)(F)C(F)(F)C(F)(F)C(F)(F)F | -1%[201 µM] | · | -2%[201 µM] | · | · | ·
C=CCc1cc(OC)c2c(c1)OCO2 | -8% | · | -1% | · | · | 18%
CCOC1Oc2ccc(OS(C)(=O)=O)cc2C1(C)C (stereo unspecified) | 4%[201 µM] | · | -1%[201 µM] | · | · | ·
Cc1ccc(/C=C2/C(=O)NC(=O)N(C)C2=O)cc1 | -4% | ? | 1% | -3% | -16% | 13%
O=c1[nH]c(=O)n(CCC2=CCCCC2)c(O)c1/C=N/Nc1cccc2ccccc12 | 10% | 18µM* | 11% | ? | ? | 23%
C#CCC1=C(C)[C@H](OC(=O)[C@H]2[C@H](C=C(C)C)C2(C)C)CC1=O | 3%[201 µM] | · | -2%[201 µM] | · | · | ·
CCc1ccc(N2C(=O)NC(=O)/C(=C\C=C\c3ccco3)C2=O)cc1 | 5% | 10µM* | 10% | -7% | 13µM* | 88%
CC1=NNC(=O)N(/N=C/c2cccnc2)C1 | -4%[201 µM] | · | -3%[201 µM] | · | · | ·
c1ccc2c(c1)oc1ccccc12 | 7%[201 µM] | · | 0%[201 µM] | · | · | ·
CCN1CCN(c2ccc(N)cc2)CC1 | -8% | 25µM* | 1% | ? | ? | 5%
Cn1c(O)c(/C=C/C=Nc2ccccc2)c(=O)n(C)c1=S | 0% | ? | -4% | 6.3µM*[fluorescent] | ? | ·
CSc1nnc(C(C)(C)C)c(=O)n1N | -1%[201 µM] | · | -3%[201 µM] | · | · | ·
CCOC(=O)[C@@H]1[C@@H]2c3ccccc3-c3ccccc3[C@H]2C[C@H]1O | · | · | · | · | · | 0%[14.2 µM]
CCOc1nc(F)cc2nc(S(=O)(=O)Nc3c(Cl)cccc3Cl)nn12 | -4%[201 µM] | · | 9%[201 µM] | · | · | ·
CSc1nc(N)c(N=Nc2ccc([As](=O)(O)O)cc2)c(=O)[nH]1 | -5% | 20µM* | -9% | ? | -9% | -10%
CCC(C)N1C(=O)/C(=C/c2ccc3c(c2)CCN3CCCCl)C(=O)NC1=S (stereo unspecified) | -4% | 32µM* | -42% | ? | ? | 134%
SMILES | TRb-SRC2 inh | Tau ThT inhib | TexasRed fluor | Tau fluor counter | Tau FP inhib | GoLoco inh red
O=C(O[C@@H]1Cc2c(O)cc(O)cc2O[C@@H]1c1cc(O)c(O)c(O)c1)c1cc(O)c(O)c(O)c1 | 4%[201 µM] | 13µM* | -9%[201 µM] | 14µM*[quencher] | ? | -4%
Cc1ccccc1N1C(=O)CC(=O)NC1=O | 5% | 16µM* | 1% | -28% | ? | 8%
CC1(C)C2C[C@@H](O)[C@]3(C)C(CC[C@@]4(C)[C@H](c5ccoc5)C[C@H]5O[C@]543)[C@@]2(C)[C@@H](O)C[C@H]1O (stereo partly specified) | 3% | -4% | -3% | 0% | 0% | 9%
CC1(C)CC(=O)C2=C(C1)OC(N)=C([N+](=O)[O-])C2c1ccc(C#N)s1 (stereo unspecified) | -1% | 8.9µM* | -4% | ? | ? | -5%
Cc1ccc2nc3sc(=O)sc3nc2c1 | -6% | · | -3% | · | · | ·
CC/C(=N\Nc1cccc2ccccc12)c1c(O)[nH]c(=O)[nH]c1=O | 1% | 28µM* | -2% | ? | ? | 18%
O=C1NC(=O)C(=O)C(=O)N1 | -29% | 2.5µM* | -13% | -25% | 2.8µM* | -8%
CS(=O)(=O)NC(=O)c1cc(Oc2ccc(C(F)(F)F)cc2Cl)ccc1[N+](=O)[O-] | 4%[201 µM] | · | -1%[201 µM] | · | · | ·
O=c1[nH]sc2cc(F)ccc12 | -6% | 11µM* | -1% | -25% | 28µM* | -34%
CC1(C)CON(Cc2ccccc2Cl)C1=O | -8%[201 µM] | · | -15%[201 µM] | · | · | ·
CC12C=CC(=O)C=C1CCC1C2=CCC2(C)C1CC[C@@H]2C(=O)CN1CCN(c2cc(N3CCCC3)nc(N3CCCC3)n2)CC1 (stereo partly specified) | -16% | 7.1µM* | 1% | -13% | ? | 15%
Cc1cc(C)cc(N2C(=O)NC(=O)/C(=C\C=C\c3ccco3)C2=O)c1 | 10% | 13µM* | 20% | -18% | ? | 95%
CN/C(=N/[N+](=O)[O-])NCC1CCOC1 (stereo unspecified) | 2%[201 µM] | · | -5%[201 µM] | · | · | ·
COc1cc2c(cc1OC)-c1c(OC)c(OC)c(OC)c3ccnc(c13)C2=O | 2% | 10µM* | -2% | -26% | -2% | 29%
CN1C2CCC1/C(=C/c1ccccn1)C(=O)/C2=C\c1ccccn1 | -1% | 4.5µM* | 3% | -1% | ? | -4%
COC[C@H]1OC(=O)c2coc3c2[C@@]1(C)C1=C(C3=O)C2CCC(=O)[C@@]2(C)C[C@H]1OC(C)=O (stereo partly specified) | 35µM* | 18µM*! | 45µM*![fluorescent] | ? | ? | -7%
Cc1ccc(N)c(C)c1 | -6% | · | -1% | · | · | -4%
CCOP(=O)(NC(C)C)Oc1ccc(S(C)=O)c(C)c1 (stereo unspecified) | 0%[201 µM] | · | 1%[201 µM] | · | · | ·
CC(=O)OC1C[C@@]2(C)C(c3ccoc3)C[C@H]3O[C@@]32[C@@]2(C)C(=O)C(O)=C3C(C)(C)C(=O)C=C[C@]3(C)C12 (stereo partly specified) | -4% | 8.9µM* | 0% | -17% | ? | 8%
